Pf growth 48h = Primary qHTS for delayed death inhibitors of the malarial parasite plastid, 48 hour incubation; P. falciparum luciferase growth in erythrocytes, 48 h; hit rate 5.9% among 310,000; Potency, µM (top dose mostly 28.7 µM), for inactives: top-dose activity change, negative = inhibition, usual class: inhibitors; AID 504832, 2011; further: potency means the concentration at half of the fitted maximal effect
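Compounds are pin-transferred into medium, infected erythrocytes (2% hematocrit, 0.1% parasitemia final) are added, and plates sit one parasite generation at 37 C in 5% CO2. Detection reagent is then added and luminescence measured.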
Pf growth 96h = Primary qHTS for delayed death inhibitors of the malarial parasite plastid, 96 hour incubation; AID 504834, 2011; Potency, µM (titrated, usually from 28.7 µM), inactives show at the highest dose activity change, negative = inhibition, most hits filed as inhibitors; hit rate 6.9% among 320,000; P. falciparum luciferase reporter growth, 96 h; further: potency means the concentration at half of the fitted maximal effect
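Two parasite generations (96 h, 37 C, 5% CO2) of compound exposure in infected erythrocytes (0.05% parasitemia, 2% hematocrit). Luciferase-reporter P. falciparum; decreased luminescence indicates inhibited growth, aimed at apicoplast-acting delayed death.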
HCMV inh = qHTS Assay for inhibitors of the human cytomegalovirus (HCMV). hit rate 4.5% among 410,000. activity change, negative = inhibition, % at 57.5 µM. HFF cells, HCMV-luciferase reporter, 72 h; stronger effect = lower value; in the data active means activity change below about -60%; inconclusive means no clear call, values can overlap the other calls; inactive means above about -39%
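Cell-based, HFFs, 1000 cells/well, 16 h 37C; cpds in DMSO + HCMV-luc, MOI 1 PFU/cell; 72 h 37C; OneGlo luminescence after 5 min RT; norm. to buffer vs Salinomycin 10uM.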
HCV inh = qHTS Assay for Inhibitors of Hepatitis C Virus (HCV); Potency, µM (titrated, usually from 41.8 µM), inactives show at the top dose activity change, negative = inhibition, most hits filed as inhibitors; Huh7.5.1 HCVcc-Cre infection, luciferase reporter, 44 h; hit rate 3.4% among 340,000; further: potency means the concentration at half of the fitted maximal effect
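Infectious HCV cell culture screen: compound-treated cells (1,000/well, pre-plated 4 h) are infected with HCVcc-Cre at roughly 0.5 moi and grown 44 h. Infection is quantified by luciferase signal after 15 min substrate incubation at room temperature.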
An asterisk follows results filed as active; ? = inconclusive; nt = no result given. Most compounds without a hit are left out; they make up all but 13% or so of the library. Unless noted, the call rests on the fitted dose curve; in most records, active means well fitted inhibition curve with a large enough effect; inconclusive means small, poorly fitted or top-dose-only effect, or another doubt; inactive means no such curve, though single readings can be large or run the other way. On the % scale 0 is the no-effect control and ±100 the full control effect.

SMILES	Pf growth 48h	Pf growth 96h	HCMV inh	HCV inh
Cc1onc(-c2c(Cl)cccc2Cl)c1C(=O)N1CCOCC1	-4%	19%	-10	-3%
CCn1c(C(=O)N2CCc3ccccc3C2)cc2oc3ccccc3c21	6%	211%	-17	-28%
CCOC(=O)c1cc2c(=O)n3ccccc3nc2n(CC2CCCO2)c1=NC(=O)c1ccc(OCC)cc1 (centres undefined)	nt	nt	11	nt
COc1ccc(NC(=O)CC2C(=O)N(c3ccccc3)C(=O)N2Cc2cccnc2)cc1 (centres undefined)	nt	nt	-33	nt
CCn1c(C)c(C)c2cc(C(=O)NCCCN3CCCC3)ccc21	-35%	2%	-28	-19%
O=C(CNC(=O)c1ccccc1)N/N=C/c1ccc([N+](=O)[O-])o1	4.7µM*	?	-80*	?
CCN(CC)CCC[C@H](C)Nc1c2ccc(Cl)cc2nc2ccc(OC)cc12	0.038µM*	0.095µM*	nt	nt
O=C(CSCc1ccccc1)N1CCN(c2ccccc2)CC1	72%	?	-17	-2%
CC(NC(=O)c1cccc(OC2CCN(C(=O)C3CC3)CC2)c1)c1ccc(F)cc1 (centres undefined)	-19%	?	-22	?
COc1ccc(-n2c(SCC(=O)Nc3cc(C)on3)nc3c([nH]c4ccccc43)c2=O)cc1	?	?	-13	0%
CNC(=O)c1c(N)sc2c1CCCCC2	nt	10µM*	nt	nt
CCOc1ccc(-n2ccnc2SCC(=O)Nc2nc3ccc(C)cc3s2)cc1	nt	nt	-18	nt
COc1ccc(C(C(=O)NC2CCCC2)N(CCC(C)C)C(=O)CCC(=O)Nc2cc(C)on2)cc1 (centres undefined)	?	-1%	-22	-5%
O=C(N/N=C/C1=C(N2CCOCC2)C(=C\c2ccccc2)/CC1)Nc1ccccc1	3%	42%	-71*	?
COc1ccccc1Nc1nnc(SCc2nnc(-c3cc(OC)c(OC)c(OC)c3)o2)s1	?	?	-5	?
Cc1ccc(NC(=O)CSCC(=O)Nc2ccc(S(=O)(=O)N3CCCC3)cc2)cc1	?	-2%	-21	-15%
CC(C)C[C@H](NC(=O)c1nc[nH]c1C(=O)NC1CCN(C(=O)OC(C)(C)C)CC1)C(=O)OCc1ccccc1	?	12µM*	15	?
O=C(Nc1c2c(nn1-c1ccc([N+](=O)[O-])cc1)CS(=O)(=O)C2)c1cccs1	?	5.9µM*	-17	9%
NC(=O)C1CCN(c2nc(-c3cccc([N+](=O)[O-])c3)cs2)CC1	?	-19%	nt	nt
CCOc1ccccc1N(C(=O)CNS(=O)(=O)c1ccccc1)C(CC)C(=O)NCc1ccco1 (centres undefined)	nt	7.4µM*	64	6%
COc1cccc(CN2CCC2(C)C(=O)Nc2cccc(NS(C)(=O)=O)c2)c1OC (centres undefined)	nt	nt	15	nt
O=C(CCn1c2c(c3ccccc31)CCCC2)NNC(=O)c1ccc(Cl)c([N+](=O)[O-])c1	-9%	-11%	-29	10µM*
CCOC(=O)C(NC(=O)c1ccccc1Cl)(Nc1ccc(C)c(C)c1)C(F)(F)F (centres undefined)	?	2%	-19	-11%
CCCc1nn(C)c(C(=O)Nc2cccc(Cl)c2)c1Cl	137%	198%	-64*	?
CN(C)c1ccc(CC(=O)N2CCCC(c3cc(C(=O)Nc4ccc(C(C)(C)C)cc4)no3)C2)cc1 (centres undefined)	nt	nt	-75*	nt
SMILES	Pf growth 48h	Pf growth 96h	HCMV inh	HCV inh
Cc1cc(=O)n2c3ccccc3n(CC(O)CN3CCN(Cc4ccccc4)CC3)c2c1C#N (centres undefined)	?	?	-68*	?
O=S(=O)(c1cccs1)N1CCN(c2ccccc2)CC1	21%	2%	-17	15%
COc1ccccc1N1CCN(C(=O)COc2ccc(Cl)cc2Br)CC1	-27%	8.3µM*	23	?
Cc1ccc(CNC(=O)c2ccc(Cn3c(SCc4ccc(F)cc4)nc4cccnc43)cc2)o1	nt	nt	44	nt
CCOc1cc(CNCc2ccccc2)ccc1OCc1ccc(Cl)cc1	?	6%	-85*	22µM*
COc1ccc(CNC(=O)CCc2cn(C)c3ccccc23)cc1	nt	nt	11	nt
C/C(=N\Nc1nc(C)cc(-c2ccccc2)n1)c1ccc(F)cc1	?	-13%	-26	?
Cn1c(SCc2cccc([N+](=O)[O-])c2)nc2c(c1=O)SCC2	?	3.7µM*	-72*	?
COc1c(Cl)cc(Cl)cc1/C=C(\C#N)c1nc2ccccc2[nH]1	nt	nt	-19	nt
CCCCN1CC(c2nc3ccccc3n2CCCCOc2ccc(C)c(C)c2)CC1=O (centres undefined)	nt	nt	0	nt
Cc1c(-c2nc(-c3ccc4c(c3)OCO4)no2)nnn1-c1ccc(C(C)C)cc1	nt	nt	10	nt
NC(=S)n1[nH]c(-c2ccc([N+](=O)[O-])cc2)c(N=Nc2ccc(O)cc2)c1=O	nt	-26%	-36	-18%
CCNC(=O)NC(C(=O)OC)C12CC3CC(CC(C3)C1)C2 (centres undefined)	4%	nt	-5	0%
CCOC(=O)c1c(C)[nH]c(C)c1S(=O)(=O)N1CCC(C(=O)Nc2ccccc2CC)CC1	nt	nt	-7	nt
Cc1cc(NC(=O)CSc2nnc(COc3ccccc3)n2Cc2ccco2)no1	-16%	8.3µM*	11	11%
CC(=O)c1cccc(S(=O)(=O)Nc2cccc(S(=O)(=O)NC3=NCCC3)c2)c1	8%	24%	-84*	7%
CC(=Nc1ccc(C)cc1)c1sc2ccccc2c1O	32%	180%	11	13µM*
CCc1ccc(NC(=O)Cn2nnc(C(=O)Nc3cc(C)ccc3OC)c2N)cc1	nt	nt	1	nt
O=C(NC1CCCCCC1)c1ccc(Cl)c(S(=O)(=O)N2CCOCC2)c1	?	-26%	23	-18%
COc1ccccc1Nc1nnc(SCC(=O)NC2CCCC2)s1	12µM*	9.3µM*	-13	8%
Nc1c(N(Cc2ccccc2)C(=O)COc2ccc([N+](=O)[O-])cc2)c(=O)[nH]c(=O)n1Cc1ccccc1	nt	nt	-97*	?
CCOC(=O)c1c(CSc2ccccc2)n(C)c2cc(Br)c(O)c(CN(C)C)c12	9.3µM*	?	-15	?
Cc1nc(N2CCN(c3ccccc3O)CC2)c2c(-c3ccccc3)csc2n1	13µM*	?	-33	?
COCCN=C1N[C@@H](c2ccc(Br)cc2)C(C(=O)OC)=C(C)N1Cc1ccccc1	?	?	-25	3.5µM*
CCCc1c(Cc2cccc(F)c2)ncn1CCc1ccccc1OC	nt	nt	-61*	nt
Cc1nc2sc3c(c2c(=N)n1N)CCCC3	-2%	10µM*	-18	-3%
CCOC(=O)N1CCc2c(sc(NCc3sccc3C)c2C(=O)Nc2ccc(OC)cc2OC)C1	nt	nt	-85*	nt
CN(C)CCCn1c(SCC(=O)N2c3ccccc3Sc3ccccc32)nc2ccccc2c1=O	10µM*	4.1µM*	-99*	13µM*
CCCS(=O)(=O)N1CCC(C(=O)NCCN(C)Cc2ccccc2)CC1	18%	15µM*	-5	16%
CCN1CCN(c2ccc([N+](=O)[O-])c(Sc3nc4ccccc4[nH]3)c2)CC1	?	2.6µM*	-32	22µM*

Screening data deposited in PubChem BioAssay by National Center for Advancing Translational Sciences (NCATS).
